According to the supplement of paper PMC10849652:
Targets with a hit are over-represented here; the source holds about 8,800 in all. About 0.5% of all pairs of compound and target were hits. Values without a mark were called inactive.

How the values were obtained:
Test in all cases: log2 fold change, soluble protein after heating vs DMSO (PISA); higher = thermal stabilisation; K562 lysate, 10 uM; active = over 0.2 and 3.5 SD of the protein, either way, in both replicates (recomputed)
[1] = compound: Cc1cn(-c2cc(NC(=O)c3ccc(C)c(Nc4nccc(-c5cccnc5)n4)c3)cc(C(F)(F)F)c2)cn1 [nilotinib]
Summary of the method: (§1)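 Following dounce homogenisation of K562 pellets in PBS pH 7.4 with 1 mM MgCl2, crude extract at 1 mg/mL protein was incubated for 30 min with 10 μM compound. Aliquots were then heated for 3 min over 48°C-58°C and pooled, NP-40 was added to 0.5% at 4°C, and soluble protein was recovered as the supernatant at 21,000xg for 90 min. Channel-sum-equalised TMTpro 16plex LC-MS/MS quantified this protein. Each value, from duplicates, is a log-two fold change in thermal stability relative to solvent controls.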

[2] = compound: Cc1nc(Nc2n[nH]c3c2CN(C(=O)N[C@H](CN(C)C)c2ccccc2)C3(C)C)c2sccc2n1
Summary of the method: as §1

[3] = compound: Cc1nc(Nc2ncc(C(=O)Nc3c(C)cccc3Cl)s2)cc(N2CCN(CCO)CC2)n1 [dasatinib]
Summary of the method: as §1

[4] = compound: Cc1ncc(-c2ccnc(Nc3ccc(S(C)(=O)=O)cc3)n2)n1C(C)C
Summary of the method: as §1

[5] = compound: Cn1cc(-c2ccc3c(c2)CCN3C(=O)Cc2cccc(C(F)(F)F)c2)c2c(N)ncnc21
Summary of the method: as §1

[6] = compound: Cn1cc(CNCC2CCN(c3ncc(C(=O)NO)cn3)CC2)c2ccccc21 [quisinostat]
Summary of the method: as §1

[7] = compound: Cn1cncc1[C@@](N)(c1ccc(Cl)cc1)c1ccc2c(c1)c(-c1cccc(Cl)c1)cc(=O)n2C [tipifarnib]
Summary of the method: as §1

[8] = compound: NC(=O)Nc1cc(-c2cccc(F)c2)sc1C(=O)N[C@H]1CCCNC1
Summary of the method: as §1

[9] = compound: NC(=O)c1cnc(N[C@@H]2CCCC[C@@H]2N)nc1Nc1cccc(-n2nccn2)c1
Summary of the method: as §1

[10] = compound: NC1(c2ccc(-c3nc4ccn5c(=O)[nH]nc5c4cc3-c3ccccc3)cc2)CCC1
Summary of the method: as §1

[11] = compound: NCC(=O)Nc1ccc(-n2nc(C(F)(F)F)cc2-c2ccc3c(ccc4ccccc43)c2)cc1
Summary of the method: as §1

[12] = compound: O=C(CCCCCCC(=O)Nc1ccccc1)NO [vorinostat]
Summary of the method: as §1

[13] = compound: O=C(O)c1ccc2c(c1)nc(Nc1cccc(Cl)c1)c1ccncc12 [silmitasertib]
Summary of the method: as §1

[14] = compound: O=C1NC(=O)C(c2cnc3ccccn23)=C1c1cn2c3c(cc(F)cc13)CN(C(=O)N1CCCCC1)CC2
Summary of the method: as §1

[15] = compound: c1cn2cc(-c3ccc4cn[nH]c4c3)nc(Nc3ccc(N4CCOCC4)cc3)c2n1 [entospletinib]
Summary of the method: as §1

Sequence of UniProt Q4G0N4 (Q4G0N4 whole entry, looked up): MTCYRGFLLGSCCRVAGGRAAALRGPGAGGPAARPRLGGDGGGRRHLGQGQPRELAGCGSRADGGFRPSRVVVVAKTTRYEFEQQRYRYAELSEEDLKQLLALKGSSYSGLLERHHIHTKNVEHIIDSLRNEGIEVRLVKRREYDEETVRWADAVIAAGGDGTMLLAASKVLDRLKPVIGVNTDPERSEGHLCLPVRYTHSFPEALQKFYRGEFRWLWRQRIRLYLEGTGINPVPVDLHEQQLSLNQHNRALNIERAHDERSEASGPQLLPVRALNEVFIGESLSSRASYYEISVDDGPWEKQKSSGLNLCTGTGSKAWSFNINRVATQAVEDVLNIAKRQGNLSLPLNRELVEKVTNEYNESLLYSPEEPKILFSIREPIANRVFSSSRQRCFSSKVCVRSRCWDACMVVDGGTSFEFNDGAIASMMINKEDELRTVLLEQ
Sequence of UniProt Q9UBD5 (Q9UBD5 whole entry, looked up): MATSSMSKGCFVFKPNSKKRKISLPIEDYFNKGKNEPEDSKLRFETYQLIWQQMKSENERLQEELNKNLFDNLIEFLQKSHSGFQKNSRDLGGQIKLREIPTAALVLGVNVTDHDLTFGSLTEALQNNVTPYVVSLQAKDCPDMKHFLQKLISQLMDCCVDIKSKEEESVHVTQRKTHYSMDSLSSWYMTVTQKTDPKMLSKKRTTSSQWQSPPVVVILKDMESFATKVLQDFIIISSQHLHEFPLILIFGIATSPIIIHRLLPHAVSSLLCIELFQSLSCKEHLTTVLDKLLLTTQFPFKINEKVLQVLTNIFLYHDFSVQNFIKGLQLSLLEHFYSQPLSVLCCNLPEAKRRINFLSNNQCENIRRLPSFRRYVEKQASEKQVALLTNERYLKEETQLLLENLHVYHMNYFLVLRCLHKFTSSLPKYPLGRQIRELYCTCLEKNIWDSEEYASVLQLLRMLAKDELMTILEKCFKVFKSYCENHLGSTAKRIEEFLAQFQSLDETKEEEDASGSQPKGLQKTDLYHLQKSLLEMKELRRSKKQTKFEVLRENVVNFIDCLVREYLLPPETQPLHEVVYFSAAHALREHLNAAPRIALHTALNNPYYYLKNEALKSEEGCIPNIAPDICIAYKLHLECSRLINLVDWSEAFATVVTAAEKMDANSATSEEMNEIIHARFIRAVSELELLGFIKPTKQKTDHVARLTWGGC

Q: Which results are given for NCOR2 (UniProt C9J0Q5)?
A: log2 fold change [1]: 0.09; log2 fold change [2]: -0.034; log2 fold change [3]: -0.082; log2 fold change [4]: 0.043; log2 fold change [5]: -0.015; log2 fold change [6]: -0.034; log2 fold change [7]: -0.045; log2 fold change [8]: 0.047; log2 fold change [9]: 0.025; log2 fold change [10]: 0.022; log2 fold change [11]: 0.093; log2 fold change [12]: -0.27 (active); log2 fold change [13]: -0.016; log2 fold change [14]: 0.011; log2 fold change [15]: -0.074

Q: MRPL53 (UniProt Q96EL3) was tested. Which log2 fold change [1] did it give?
A: The log2 fold change was -0.04.

Q: What about the log2 fold change [2] of the same target?
A: Its log2 fold change is 0.026.

Q: What about the log2 fold change [3] of the same target?
A: Its log2 fold change is -0.018.

Q: What about the log2 fold change [4] of the same target?
A: The log2 fold change was 0.015.

Q: What about the log2 fold change [5] of the same target?
A: Its log2 fold change is 0.06.

Q: What about the log2 fold change [6] of the same target?
A: Its log2 fold change is 0.02.

Q: And the log2 fold change [7]?
A: The log2 fold change was -0.034.

Q: What about the log2 fold change [8] of the same target?
A: The log2 fold change was -0.041.

Q: And the log2 fold change [9]?
A: Its log2 fold change is -0.006.

Q: And the log2 fold change [10]?
A: Its log2 fold change is 0.031.

Q: And the log2 fold change [11]?
A: Its log2 fold change is -0.052.

Q: And the log2 fold change [12]?
A: The log2 fold change was -0.119.

Q: What about the log2 fold change [13] of the same target?
A: Its log2 fold change is 0.042.

Q: And the log2 fold change [14]?
A: The log2 fold change was -0.024.

Q: What about the log2 fold change [15] of the same target?
A: The log2 fold change was 0.033.

Q: What does the source list for NADK2 (UniProt Q4G0N4)?
A: log2 fold change [1]: 0.022; log2 fold change [2]: 0.002; log2 fold change [3]: -0.016; log2 fold change [4]: -0.008; log2 fold change [5]: -0.022; log2 fold change [6]: 0.017; log2 fold change [7]: 0.008; log2 fold change [8]: -0.032; log2 fold change [9]: 0.029; log2 fold change [10]: 0.03; log2 fold change [11]: -0.002; log2 fold change [12]: -0.106; log2 fold change [13]: 0.044; log2 fold change [14]: 0.003; log2 fold change [15]: -0.001

Q: How did the log2 fold change [1] turn out when ORC3 isoform 2 (UniProt Q9UBD5) was run?
A: The log2 fold change was -0.014.

Q: What about the log2 fold change [2] of the same target?
A: The log2 fold change was 0.

Q: What about the log2 fold change [3] of the same target?
A: The log2 fold change was -0.084.

Q: And the log2 fold change [4]?
A: The log2 fold change was -0.014.

Q: What about the log2 fold change [5] of the same target?
A: The log2 fold change was -0.012.

Q: What about the log2 fold change [6] of the same target?
A: The log2 fold change was -0.038.

Q: And the log2 fold change [7]?
A: Its log2 fold change is -0.014.

Q: What about the log2 fold change [8] of the same target?
A: The log2 fold change was 0.099.

Q: What about the log2 fold change [9] of the same target?
A: The log2 fold change was 0.027.

Q: And the log2 fold change [10]?
A: The log2 fold change was -0.079.

Q: What about the log2 fold change [11] of the same target?
A: The log2 fold change was -0.012.

Q: And the log2 fold change [12]?
A: Its log2 fold change is -0.409 (active).

Q: And the log2 fold change [13]?
A: Its log2 fold change is 0.023.

Q: And the log2 fold change [14]?
A: The log2 fold change was 0.052.

Q: What about the log2 fold change [15] of the same target?
A: Its log2 fold change is 0.013.
